This note sets out measurements from PubChem BioAssay (Tox21).

The structures appear in SMILES notation. Results filed as inconclusive are left out. Calls of active or inactive are those of the source. Unless noted, calls follow the shape of the dose curve; as a rule, active = well fitted curve in the direction sought with a large enough effect in the repeat runs; inconclusive = weak or mixed curves; inactive = no such curve, though single readings can be large; an effect the other way counts as inactive or inconclusive.

Assay [1] can be described thus: qHTS assay to identify small molecule antagonists of the retinoid acid receptor (RAR) signaling pathway - cell viability counter screen (AID 1159551). Also: nearly all actives have a fitted effect of over 35% in size. In a few lines: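 C3RL4 RARE-luciferase line; cpds + retinol 1 uM final, 6 h, 37 C/5% CO2; CellTiter-Glo ATP luminescence, 30 min RT.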
Assay [2] in a line: qHTS assay to identify small molecule antagonists of the estrogen related receptor (ERR) signaling pathway from Tox21 library - cell viability counter screen (AID 1224834). Also: nearly all actives have a fitted effect of over 30% in size. Also: potency is read from the fitted curve at half-maximal effect. The essentials:
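Multiplexed viability counter screen in ERR cells: 17.5 h compound exposure at 37 C, CellTiter-Fluor added, 30 min at 37 C/5% CO2, fluorescence read.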

Assay [3] has as its target Luciferin 4-monooxygenase (Photinus pyralis) (UniProt P08659). The assay can be described thus: qHTS assay to identify small molecule inhibitors of firefly luciferase (AID 1224835). Also: series mostly up to about 120 µM; nearly all actives have a fitted effect of over 25% in size. In a few lines: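 Biochemical qHTS: compounds run as interplate titrations against purified firefly enzyme, with D-luciferin and ATP each at its KM concentration. Light output recorded by CCD imaging.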

Assay [4] addresses Nuclear receptor subfamily 1 group I member 3 (Homo sapiens) (UniProt Q14994). The assay can be described thus: qHTS assay to identify small molecule antagonists of the constitutive androstane receptor (CAR) signaling pathway (AID 1224838).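 Also: HepG2 cells stably expressing hCAR with CYP2B6 luciferase reporter stimulated by CITCO; nearly all actives have a fitted effect of over 40% in size.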 The essentials:
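Read-out: ONE-Glo luciferase luminescence after 30 min at room temperature. HepG2-CYP2B6-hCAR double-stable cells, compounds in 15-point titration plus 50 nM CITCO final, 24 h at 37 C/5% CO2.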
Background: In qHTS, concentration-response curves come from the screen itself.

For assay [5] the target is unchanged. The assay can be described thus: qHTS assay to identify small molecule agonists of the constitutive androstane receptor (CAR) signaling pathway (AID 1224839). Also: nearly all actives have a fitted effect of over 15% in size. Also: potency is read from the fitted curve at half-maximal effect. In a few lines:
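Luminescence read-out (ONE-Glo, 30 min, room temperature) from double-stable HepG2-CYP2B6-hCAR cells exposed 24 h to 15-point compound series in presence of 0.75 uM PK11195 final.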

A short description of assay [6]: qHTS assay to identify small molecule antagonists of the estrogen related receptor signaling pathway with the pleiotropic PPARgamma coactivator (PGC) from Tox21 10K library - cell viability counter screen (AID 1224840; active = well fitted cell-killing curve with a large enough effect in the repeat runs, not every such curve was filed as active; also: nearly all actives have a fitted effect of over 40% in size; also: potency is read from the fitted curve at half-maximal effect). The essentials: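 Fluorescence read-out of CellTiter-Fluor viability reagent, added after cells had been exposed to compound in DMSO for 17.5 h at 37 C; 30 min development at 37 C/5% CO2. Cells: PGC/ERR line, 2,000/well.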

The nature of assay [7]: qHTS assay to identify small molecule agonists of the constitutive androstane receptor (CAR) signaling pathway - cell viability counter screen (AID 1224836). Also: series mostly up to about 92 µM; nearly all actives have a fitted effect of over 45% in size. The essentials: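 Viability read-out: CellTiter-Fluor fluorescence after 23 h compound exposure at 37 C/5% CO2 in double-stable HepG2-CYP2B6-hCAR cells, with PK11195 present at 0.75 uM final; compounds tested in 15-point titration.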

Assay [8] can be described thus: qHTS assay to identify small molecule antagonists of the estrogen related receptor signaling pathway with the pleiotropic PPARgamma coactivator (PGC) from Tox21 10K library (AID 1224841; call rule not given here; also: actives are mostly falling curves and most rising ones were filed inactive; nearly all actives have a fitted effect of over 50% in size; also: potency is read from the fitted curve at half-maximal effect). In a few lines: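 Luminescence read-out (One-Glo luciferase reagent, 30 min at room temperature) from PGC/ERR cells exposed to DMSO-dissolved test compounds for 18 h at 37 C; cells, 2,000 per well, had been preincubated 6 h before compound transfer.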

The nature of assay [9]: qHTS assay to identify small molecule agonists of the estrogen related receptor signaling pathway with the pleiotropic PPARgamma coactivator (PGC) from Tox21 10K library (AID 1224842). Also: nearly all actives have a fitted effect of over 15% in size. Also: potency is read from the fitted curve at half-maximal effect. The essentials: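 PGC/ERR reporter cell line, 2,000 cells per well, incubated 6 h at 37 C before 23 nL compound in DMSO was added. After 18 h at 37 C, One-Glo luminescence read following 30 min at room temperature.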

The target in assay [10] is Thyrotropin receptor (Homo sapiens) (UniProt P16473). The assay can be described thus: qHTS assay to identify small molecule agonists of the thyroid stimulating hormone receptor (TSHR) signaling pathway (AID 1224843; calls by dose curve; also: nearly all actives have a fitted effect of over 45% in size; also: potency is read from the fitted curve at half-maximal effect). The essentials:
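Agonist-mode screen: TSHR HEK293 cells received test chemicals for half an hour at room temperature, then HTRF cAMP detection reagents for one hour prior to fluorescence measurement. Each chemical ran as a 15-concentration series, triplicated.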

Assay [11] can be described thus: qHTS assay to identify small molecule antagonists of the constitutive androstane receptor (CAR) signaling pathway - cell viability counter screen (AID 1224837). Also: nearly all actives have a fitted effect of over 45% in size. Also: potency is read from the fitted curve at half-maximal effect. The essentials:
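Read-out: CellTiter-Fluor fluorescence after 23 hr at 37 C/5% CO2. Cells: HepG2 double-stable for hCAR and CYP2B6-2.2kb. Compounds tested at 15 concentrations in the presence of CITCO, final concentration 50 nM.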

A short description of assay [12]: qHTS assay to identify small molecule antagonists of the retinoic acid receptor (RAR) signaling pathway (AID 1159552; also: potency is read from the fitted curve at half-maximal effect; nearly all actives have a fitted effect of over 50% in size). The essentials: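 Luminescence from a RARE luciferase reporter in C3RL4 cells served as read-out. Cells received compounds together with 1 uM final retinol and incubated 6 hr at 37 C before detection reagent was added for 30 min at room temperature.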

Chain of Luciferin 4-monooxygenase (Photinus pyralis) (P08659 whole entry, looked up): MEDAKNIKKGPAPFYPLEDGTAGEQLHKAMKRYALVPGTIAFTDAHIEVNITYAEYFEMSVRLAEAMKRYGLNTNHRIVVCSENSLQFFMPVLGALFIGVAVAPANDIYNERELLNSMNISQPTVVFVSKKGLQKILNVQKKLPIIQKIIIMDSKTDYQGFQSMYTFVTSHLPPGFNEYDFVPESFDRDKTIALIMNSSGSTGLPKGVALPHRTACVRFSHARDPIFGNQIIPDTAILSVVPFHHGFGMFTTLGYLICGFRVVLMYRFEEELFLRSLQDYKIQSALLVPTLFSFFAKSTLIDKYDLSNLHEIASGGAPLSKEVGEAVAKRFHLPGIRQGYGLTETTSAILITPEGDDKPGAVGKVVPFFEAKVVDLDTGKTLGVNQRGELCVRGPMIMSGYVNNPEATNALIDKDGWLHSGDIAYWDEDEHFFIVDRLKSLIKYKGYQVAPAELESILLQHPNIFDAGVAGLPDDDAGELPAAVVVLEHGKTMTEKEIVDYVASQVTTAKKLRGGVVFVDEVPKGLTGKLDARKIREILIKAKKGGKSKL
Chain of Nuclear receptor subfamily 1 group I member 3 (Homo sapiens) (Q14994 whole entry, looked up): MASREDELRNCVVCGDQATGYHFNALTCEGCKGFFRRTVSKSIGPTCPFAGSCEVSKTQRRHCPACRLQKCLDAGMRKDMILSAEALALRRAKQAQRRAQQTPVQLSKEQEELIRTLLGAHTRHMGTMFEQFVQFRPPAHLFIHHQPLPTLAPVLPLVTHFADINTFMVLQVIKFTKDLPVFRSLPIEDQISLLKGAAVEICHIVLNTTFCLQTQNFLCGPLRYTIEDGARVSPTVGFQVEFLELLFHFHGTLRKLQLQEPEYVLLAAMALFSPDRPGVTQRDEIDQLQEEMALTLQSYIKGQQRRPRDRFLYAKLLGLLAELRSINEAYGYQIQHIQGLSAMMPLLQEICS
Chain of Thyrotropin receptor (Homo sapiens) (P16473 whole entry, looked up): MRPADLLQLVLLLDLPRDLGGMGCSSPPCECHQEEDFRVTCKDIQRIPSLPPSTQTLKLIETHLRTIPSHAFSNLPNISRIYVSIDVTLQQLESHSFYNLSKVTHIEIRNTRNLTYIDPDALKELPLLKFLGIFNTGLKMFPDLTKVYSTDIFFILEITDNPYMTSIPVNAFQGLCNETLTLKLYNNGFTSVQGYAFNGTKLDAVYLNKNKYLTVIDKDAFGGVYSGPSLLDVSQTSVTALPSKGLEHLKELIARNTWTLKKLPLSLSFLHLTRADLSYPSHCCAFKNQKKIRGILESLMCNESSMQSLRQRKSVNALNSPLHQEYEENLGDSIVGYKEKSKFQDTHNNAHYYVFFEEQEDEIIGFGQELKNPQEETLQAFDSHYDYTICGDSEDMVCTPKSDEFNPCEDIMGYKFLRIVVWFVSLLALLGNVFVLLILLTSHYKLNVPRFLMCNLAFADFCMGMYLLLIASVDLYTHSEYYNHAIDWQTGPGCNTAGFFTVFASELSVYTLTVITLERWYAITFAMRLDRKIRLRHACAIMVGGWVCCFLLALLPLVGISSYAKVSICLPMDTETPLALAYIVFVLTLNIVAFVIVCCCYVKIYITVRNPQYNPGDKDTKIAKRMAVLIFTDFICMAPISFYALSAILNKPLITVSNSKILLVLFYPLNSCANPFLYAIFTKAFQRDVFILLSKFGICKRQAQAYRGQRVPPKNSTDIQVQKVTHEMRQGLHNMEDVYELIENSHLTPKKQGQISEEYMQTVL

For `CC1=CC[C@H](C(C)C)C=C1`, the Potency result in assay [1], in assay [2], in [3], in assay [4], in assay [5] and in [6] was “inactive” throughout.
`CO[C@@H]1[C@H](OC(=O)/C=C/C=C/C=C/C=C/C(=O)O)CC[C@]2(CO2)[C@H]1[C@@]1(C)O[C@@H]1CC=C(C)C`: the Potency entry in assay [1], in assay [2], in assay [3], in assay [7], in assay [5] and in [6] was “inactive” in each case. For the same compound, the Potency result in assay [8], in [9] and in [10] was “inactive” each time.
On to `COc1ccc(C(=O)Nc2nc3ccccc3c(NCc3ccccc3)c2C#N)cc1`, for which the Potency entry in assay [1], in [7], in assay [11], in [4], in assay [6] and in assay [9] was “inactive” throughout. Also, in assay [10], the Potency result is “inactive”. In addition, the Potency in assay [5] is 21.7 µM (active).
As for `CCc1cc(C2=C(C(=O)O)N(c3ccccc3C(F)(F)F)S(=O)(=O)c3ccccc32)cc2c1OCO2`, the Potency entry in assay [1], in assay [3], in assay [5] and in [9] was “inactive” each time. Besides, the Potency in assay [8] is 30.3 µM (active).
As to `C=CC(=O)OCCOCCOC(=O)C=C`, the Potency is 48.8 µM (active) in assay [12]; 38.7 µM (active) in assay [2]; 61.4 µM (active) in assay [11]; 30.8 µM (active) in [6]; 9.73 µM (active) in [9]. For the same compound, the Potency entry in assay [3] and in assay [5] was “inactive” each time.
Regarding `O[C@@H](COc1cccc2ncccc12)CN1CCN(C2c3ccccc3[C@@H]3[C@H](c4ccccc42)C3(F)F)CC1` (stereo not given in full), the Potency result in assay [1], in assay [3] and in [5] was “inactive” each time. Moreover, the Potency is 9.44 µM (active) in [2] and 11.9 µM (active) in assay [10].
